Experimental data as given in PubChem BioAssay (Tox21).
Records with an inconclusive call do not appear. Where a call stands in place of a potency, no number is given. Calls of active or inactive are those of the source. Calls follow the shape of the full dose curve.

Assay: qHTS assay to identify small molecule agonists of the sonic hedgehog signaling (Shh) pathway (AID 1259368);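 also: NIH/3T3-derived 3T3Gli1-Luc cells carrying a stable Gli1-driven firefly luciferase reporter; nearly all actives have a fitted effect of over 15% in size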
Conditions: NIH/3T3 Gli1-Luc reporter, luciferase, 24 h, active compounds read high; series mostly up to 92.4 µM
Method in brief: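 Cells of a mouse NIH/3T3 clone stably expressing luciferase under the Gli1 transcriptional response element are exposed to test chemicals for 24 hr at 37 C. Pathway activation is detected as a rise in luminescence.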

Q: With `COc1ccc(OC)c(OC)c1` as the compound, how does the outcome read?
A: Its outcome is “inactive”.

Q: Which outcome does the source give for `CCCCCCCCCCCCCCC1CO1` (configuration not stated) here?
A: Its outcome is “inactive”.

Q: For `C=CCCCCCC`, which outcome is on record?
A: Its outcome is “inactive”.

Q: Which outcome does the source give for `N#Cc1cc2ccccc2c2ccccc12` here?
A: Its outcome is “inactive”.

Q: Which outcome does the source give for `CCOC(=O)C1=NN(c2ccccc2)C(=O)C1` here?
A: The outcome was “inactive”.

Q: For `OCCC1CCCCN1` (configuration not stated), which outcome is on record?
A: Its outcome is “inactive”.

Q: Which outcome does the source give for `CC(=O)/C=C/C1C(C)=CCCC1(C)C` (configuration not stated) here?
A: Its outcome is “inactive”.

Q: For `CCCCCCCCN(C)C`, which outcome is on record?
A: Its outcome is “inactive”.

Q: With `O=C1CCCCCO1` as the compound, how does the outcome read?
A: The outcome was “inactive”.

Q: For `Oc1ccc(O)c2c(O)cccc12`, which outcome is on record?
A: Its outcome is “inactive”.

Q: Which outcome does the source give for `Cc1ccc(C(N)=O)cc1N` here?
A: The outcome was “inactive”.

Q: Which outcome does the source give for `O=[N+]([O-])c1cccc(Cl)c1Cl` here?
A: The outcome was “inactive”.

Q: Which outcome does the source give for `O=C(O)C1CCC(C(=O)O)CC1` (configuration not stated) here?
A: The outcome was “inactive”.

Q: With `CC(C)(C)c1ccc(OCC2CO2)cc1` (configuration not stated) as the compound, how does the outcome read?
A: Its outcome is “inactive”.

Q: For `O=C1c2cccc(O)c2C(=O)c2c(O)cc(CO)cc21`, which outcome is on record?
A: The outcome was “inactive”.

Q: For `N#CCCNCCC#N`, which outcome is on record?
A: The outcome was “inactive”.

Q: Which outcome does the source give for `OCC1CC2CC1C1CCC(CO)C21` (configuration not stated) here?
A: The outcome was “inactive”.

Q: Which outcome does the source give for `Cc1occc1S` here?
A: The outcome was “inactive”.

Q: Which outcome does the source give for `CC(=O)[C@@]1(O)CC[C@H]2[C@@H]3C[C@H](C)C4=CC(=O)CC[C@]4(C)[C@H]3CC[C@@]21C` here?
A: The outcome was “inactive”.

Q: With `C[Si](C)O[Si](C)(C)O[Si](C)(C)O[Si](C)C` as the compound, how does the outcome read?
A: Its outcome is “inactive”.

Q: With `CN(C)CCCNCCCN` as the compound, how does the outcome read?
A: The outcome was “inactive”.

Q: Which outcome does the source give for `CCc1nn(C2CCCCC2)c2cc(C3(C#N)CCC(C(=O)O)CC3)ccc12` (configuration not stated) here?
A: The outcome was “inactive”.

Q: Which outcome does the source give for `FC(F)(F)C(F)(F)C(F)(F)C(F)(F)C(F)(F)C(F)(F)CCI` here?
A: Its outcome is “inactive”.

Q: Which outcome does the source give for `Cc1ncsc1CCO` here?
A: Its outcome is “inactive”.

Q: For `CCOC(=O)CC(=O)c1cc(F)c(Cl)nc1Cl`, which outcome is on record?
A: Its outcome is “inactive”.

Q: With `ClC(Cl)(Cl)c1ccc(C(Cl)(Cl)Cl)cc1` as the compound, how does the outcome read?
A: Its outcome is “inactive”.

Q: Which outcome does the source give for `O=C(Cl)c1c(Cl)cccc1Cl` here?
A: Its outcome is “inactive”.

Q: For `O=S(=O)(O)c1ccc(O)c2ncccc12`, which outcome is on record?
A: The outcome was “inactive”.

Q: For `CCCCCOC(=O)c1ccc(O)cc1`, which outcome is on record?
A: Its outcome is “inactive”.

Q: Which outcome does the source give for `C#CCOC(=O)[C@@H](C)Oc1ccc(Oc2ncc(Cl)cc2F)cc1` here?
A: Its outcome is “inactive”.

Q: Which outcome does the source give for `CC1=CC(=O)/C(=C(/C)O)C(=O)O1` here?
A: The outcome was “inactive”.

Q: For `CCOC(=O)CC(C)C`, which outcome is on record?
A: The outcome was “inactive”.

Q: For `COC(=O)C(C)=O`, which outcome is on record?
A: Its outcome is “inactive”.

Q: Which outcome does the source give for `c1ccc(CNCc2ccccc2)cc1` here?
A: The outcome was “inactive”.

Q: With `SC1CCCC1` as the compound, how does the outcome read?
A: Its outcome is “inactive”.

Q: For `CCCCCCCCC(CO)CCCCCC` (configuration not stated), which outcome is on record?
A: Its outcome is “inactive”.

Q: With `CCOc1ccc2[nH]cc(C(=O)NCc3ccccc3)c(=O)c2n1` as the compound, how does the outcome read?
A: Its outcome is “inactive”.

Q: Which outcome does the source give for `CCCCCCCCCCCCC(=O)O` here?
A: Its outcome is “inactive”.

Q: With `C1=Cc2ccccc2C1` as the compound, how does the outcome read?
A: The outcome was “inactive”.

Assay: qHTS assay to identify small molecule antagonists of the sonic hedgehog signaling (Shh) pathway (AID 1259369); also: nearly all actives have a fitted effect of over 45% in size; also: potency is read from the fitted curve at half-maximal effect
Conditions: NIH/3T3 Gli1-Luc reporter, Shh antagonist, luminescence 24 h; series mostly up to 92.4 µM
Method in brief: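 Cells are plated and held 4hr at 37 C, compounds (DMSO) are pinned in, conditioned medium is added to stimulate the pathway, and after 24hr luciferase reagent is added for 30min before luminescence is read.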

Q: With `COc1ccc(OC)c(OC)c1` as the compound, how does the Potency read?
A: The Potency was “inactive”.

Q: For `CCCCCCCCCCCCCCC1CO1` (configuration not stated), which Potency is on record?
A: Its Potency is “inactive”.

Q: With `C=CCCCCCC` as the compound, how does the Potency read?
A: Its Potency is 58.9 µM (active).

Q: With `N#Cc1cc2ccccc2c2ccccc12` as the compound, how does the Potency read?
A: The Potency was “inactive”.

Q: With `CCOC(=O)C1=NN(c2ccccc2)C(=O)C1` as the compound, how does the Potency read?
A: The Potency was “inactive”.

Q: For `OCCC1CCCCN1` (configuration not stated), which Potency is on record?
A: Its Potency is “inactive”.

Q: For `CC(=O)/C=C/C1C(C)=CCCC1(C)C` (configuration not stated), which Potency is on record?
A: The Potency was “inactive”.

Q: With `CCCCCCCCN(C)C` as the compound, how does the Potency read?
A: The Potency was “inactive”.

Q: Which Potency does the source give for `O=C1CCCCCO1` here?
A: Its Potency is “inactive”.

Q: Which Potency does the source give for `Oc1ccc(O)c2c(O)cccc12` here?
A: Its Potency is “inactive”.

Q: With `Cc1ccc(C(N)=O)cc1N` as the compound, how does the Potency read?
A: Its Potency is “inactive”.

Q: Which Potency does the source give for `O=[N+]([O-])c1cccc(Cl)c1Cl` here?
A: The Potency was “inactive”.

Q: For `O=C(O)C1CCC(C(=O)O)CC1` (configuration not stated), which Potency is on record?
A: Its Potency is “inactive”.

Q: Which Potency does the source give for `CC(C)(C)c1ccc(OCC2CO2)cc1` (configuration not stated) here?
A: Its Potency is “inactive”.

Q: Which Potency does the source give for `O=C1c2cccc(O)c2C(=O)c2c(O)cc(CO)cc21` here?
A: Its Potency is “inactive”.

Q: With `N#CCCNCCC#N` as the compound, how does the Potency read?
A: Its Potency is “inactive”.

Q: For `OCC1CC2CC1C1CCC(CO)C21` (configuration not stated), which Potency is on record?
A: The Potency was “inactive”.

Q: For `Cc1occc1S`, which Potency is on record?
A: The Potency was “inactive”.

Q: For `C[Si](C)O[Si](C)(C)O[Si](C)(C)O[Si](C)C`, which Potency is on record?
A: Its Potency is “inactive”.

Q: For `CCc1nn(C2CCCCC2)c2cc(C3(C#N)CCC(C(=O)O)CC3)ccc12` (configuration not stated), which Potency is on record?
A: The Potency was “inactive”.

Q: With `FC(F)(F)C(F)(F)C(F)(F)C(F)(F)C(F)(F)C(F)(F)CCI` as the compound, how does the Potency read?
A: Its Potency is “inactive”.

Q: For `Cc1ncsc1CCO`, which Potency is on record?
A: The Potency was “inactive”.

Q: Which Potency does the source give for `CCOC(=O)CC(=O)c1cc(F)c(Cl)nc1Cl` here?
A: Its Potency is “inactive”.

Q: With `ClC(Cl)(Cl)c1ccc(C(Cl)(Cl)Cl)cc1` as the compound, how does the Potency read?
A: Its Potency is “inactive”.

Q: Which Potency does the source give for `O=C(Cl)c1c(Cl)cccc1Cl` here?
A: The Potency was “inactive”.

Q: With `O=S(=O)(O)c1ccc(O)c2ncccc12` as the compound, how does the Potency read?
A: The Potency was “inactive”.

Q: Which Potency does the source give for `C#CCOC(=O)[C@@H](C)Oc1ccc(Oc2ncc(Cl)cc2F)cc1` here?
A: Its Potency is “inactive”.

Q: For `CC1=CC(=O)/C(=C(/C)O)C(=O)O1`, which Potency is on record?
A: Its Potency is “inactive”.

Q: With `CCOC(=O)CC(C)C` as the compound, how does the Potency read?
A: Its Potency is “inactive”.

Q: Which Potency does the source give for `c1ccc(CNCc2ccccc2)cc1` here?
A: The Potency was “inactive”.

Q: Which Potency does the source give for `SC1CCCC1` here?
A: Its Potency is “inactive”.

Q: With `CCCCCCCCCCCCC(=O)O` as the compound, how does the Potency read?
A: The Potency was 2.74 µM (active).

Q: Which Potency does the source give for `C1=Cc2ccccc2C1` here?
A: The Potency was “inactive”.
